# Bioassay records deposited in PubChem by National Center for Advancing Translational Sciences (NCATS).
# A selection: hits, their analogues and other compounds. The true share with any hit is near 6.6%.
# TSG101-PTAP inh: blocks PTAP/TSG101 interaction to inhibit HIV-1 budding. Potency, µM (highest dose often 115 µM), for inactives: at the top dose activity change, negative = inhibition, most hits filed as inhibitors. 340,000 tested, under 10 active. Q99816. Fluorescence polarization, FITC-PTAP peptide / Tsg101 binding; active means well fitted inhibition curve with a large enough effect in the main read-out, with a control signal flat, not every such curve was filed as active; inconclusive means small, poorly fitted or top-dose-only effect, or effect the other way, or a change in a side signal; inactive means no such curve, though single readings can be large or run the other way; further: % of control where 0% means no effect
# Target sequence (Q99816 whole entry, looked up): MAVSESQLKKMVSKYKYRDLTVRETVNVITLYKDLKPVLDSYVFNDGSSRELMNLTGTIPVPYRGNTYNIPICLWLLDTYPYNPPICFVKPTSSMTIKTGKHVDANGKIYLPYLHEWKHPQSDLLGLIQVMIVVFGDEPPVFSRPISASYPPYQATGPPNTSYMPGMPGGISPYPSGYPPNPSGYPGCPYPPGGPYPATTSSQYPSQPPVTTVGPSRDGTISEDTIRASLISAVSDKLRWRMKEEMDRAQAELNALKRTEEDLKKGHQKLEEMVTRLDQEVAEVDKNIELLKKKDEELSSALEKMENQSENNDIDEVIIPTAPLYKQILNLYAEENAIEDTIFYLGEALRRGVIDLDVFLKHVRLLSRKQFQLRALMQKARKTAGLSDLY
#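 Steps: Tsg101 binding domain dispensed (10 uM final), compounds pinned in DMSO, FITC-labeled PTAP-motif peptide added (50 nM final); after 20 min binding at room temperature, polarization measured.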
# MCF10A rereplic: inducers of DNA re-replication in MCF 10A breast cells; MCF 10A DNA re-replication, Hoechst nuclear intensity, 48 h; Potency, µM (series often up to 46.1 µM), inactives show at the top dose activity, positive = re-replication, hits mostly activators; actives 2.9% (n = 350,000); further: % of control where 0% means no effect; nearly all actives have a fitted effect of over 50% in size
# RGS4 inhibitor: human RGS4 inhibition; P49798; Transcreener GDP fluorescence polarization, RGS4-accelerated GTP hydrolysis; Potency, µM (series often up to 114 µM), without a hit: at the top dose activity change, negative = inhibition, hits mostly inhibitors; actives 0.039% (n = 390,000); AID 504845; further: on the % scale 0 is the no-effect control and ±100 the full control effect; nearly all actives have a fitted effect of over 75% in size
# Target sequence (P49798 whole entry, looked up): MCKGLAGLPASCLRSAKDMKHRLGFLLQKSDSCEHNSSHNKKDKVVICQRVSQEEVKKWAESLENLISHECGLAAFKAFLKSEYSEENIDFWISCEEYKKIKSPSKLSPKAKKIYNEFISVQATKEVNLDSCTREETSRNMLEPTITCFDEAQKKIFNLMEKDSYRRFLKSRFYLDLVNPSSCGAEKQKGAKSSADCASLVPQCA
#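 MLSMR compounds (23 nl, pin-transferred) preincubated 10 min at room temperature with a 500nM (2x) first reagent, then RGS4 at 900nM (2x) plus Transcreener GDP mix added; fluorescence polarization (620/688 nm) read before and after 90 min at 30 °C.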
# KB-3-1 tox: kills parental KB-3-1 adenocarcinoma cells; KB-3-1 viability, CellTiter-Glo ATP luminescence, 72 h; Potency, µM (top dose mostly 46.1 µM), usual class: cytotoxic; actives 1.4% (n = 400,000); further: on the % scale 0 is the no-effect control and ±100 the full control effect; nearly all actives have a fitted effect of over 60% in size
#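 Parental KB-3-1 adenocarcinoma cells in phenol-red-free DMEM with 10% FBS were pin-treated with compounds at several concentrations, incubated 72 h at 37 °C, and viability read by CellTiter-Glo luminescence; concentration-effect curves were fitted after normalization.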
# SW480 rerep: induces DNA re-replication in SW480 colon adenocarcinoma cells. SW480 DNA re-replication, Hoechst DNA content imaging, 48 h. Potency, µM (series often up to 46.1 µM), inactives show top-dose re-replication activation, usual class: activators. actives 1.8% (n = 340,000); further: % of control where 0% means no effect; nearly all actives have a fitted effect of over 55% in size
#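 Quantitative HTS format with DMSO vehicle controls; 48 hr drug incubation at 37 C, then 40 min Hoechst staining and scanning imager measurement at 405 nm excitation.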
# KB-V1 cytotox: KB-V1 MDR subline cytotoxicity | KB-V1 MDR cells viability, CellTiter-Glo, 72 h | Potency, µM (doses to about 46.1 µM), most hits filed as cytotoxic | actives 3.4% (n = 400,000) | AID 1347076; further: on the % scale 0 is the no-effect control and ±100 the full control effect; nearly all actives have a fitted effect of over 60% in size
#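 Drug-selected KB-V1 cells, grown in DMEM lacking phenol red with 10% FBS, receive compound titrations; after three days at 37 degrees C, surviving cell ATP is quantified by CellTiter-Glo luminescence and responses normalized and curve-fitted.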
# * marks the source's active call; other numbers are inactive results; i = inactive; ? = inconclusive; nt = not tested or not shown; ! = repeats disagree; [ ] = remark or other dose. Unless noted, the call rests on the fitted dose curve; in most records, active means well fitted curve in the direction sought with a large enough effect; inconclusive means small, poorly fitted or top-dose-only effect, or another doubt; inactive means no such curve, though single readings can be large; an effect the other way counts as inactive or inconclusive. Potency means the concentration at half of the fitted maximal effect.
SMILES,TSG101-PTAP inh,MCF10A rereplic,RGS4 inhibitor,KB-3-1 tox,SW480 rerep,KB-V1 cytotox
COc1ccc(NC(=O)CSc2oc(-c3ccc(F)cc3)nc2S(=O)(=O)c2ccc(C)cc2)c(OC)c1,nt,nt,-28.8%,i,nt,i
Cc1cc(N/N=C/c2ccccc2)nc(NCc2ccccc2)n1,-4.8%,?,-22.8%,i,?,13µM*
CCCCNC(=NCc1cccc(C(F)(F)F)c1)Nc1ccccc1,-0.4%,?,-9.3%,?,?,20.6µM*
CCOC(=O)C1=C(CN2CCOCC2)NC(=O)NC1c1cc(C)ccc1C (stereo unspecified),-5.8%,-3.3%,24.5%,i,-4.7%,?
Cc1ccc2cc(C)c3nnc(SCC(=O)c4cccs4)n3c2c1C,0.3%,-2.5%,23.8%,i,-3.0%,i
CN(C)c1ccc2nc3ccc(=[N+](C)C)cc-3sc2c1,-1.2%,-9.1%,-129.6%,?,?,?
COc1ccccc1C1NC(c2ccc3c(c2)OCO3)=CC(c2ccccc2O)N1 (stereo unspecified),nt,nt,-4.5%,i,nt,i
CCOC(=O)c1c(N)sc(C(O)(C(F)(F)F)C(F)(F)F)c1-c1ccc(Cl)cc1,-4.6%,14.6µM*,9.8%,i,?,i
COc1ccc(-c2cc(C(=O)Nc3sc4c(c3C#N)CCCC4)no2)cc1OC,nt,nt,?,i,nt,i
c1cnc2[nH]ccc2c1,nt,nt,nt,i,nt,i
O=C(Nc1ccc(Cl)cc1)Nc1nc(-c2ccccc2)cs1,-2.6%,0.581µM*,-22.2%,i,-8.2%,i
Cc1ccc(NC(=O)CC2Nc3ccccc3NC2=O)cc1C (stereo unspecified),nt,nt,-20.7%,i,nt,i
CCn1c(SCC(=O)Nc2ccccc2OC)nc2ccccc2c1=O,-4.3%,?,9.1%,i,27.1%,?
C[C@@](N)(C(=O)O)[C@@H]1C[C@@H]1C(=O)O,nt,nt,23.8µM*,nt,nt,nt
O=c1c2ccccc2[nH]c(=S)n1CCCN1CCN(c2ccccc2F)CC1,-3.5%,?,33.5%,i,?,i
CC(=O)Nc1ccccc1N(CC(O)Cn1c2ccccc2c2ccccc21)S(=O)(=O)c1ccc(C)cc1 (stereo unspecified),-4.9%,?,3.1%,i,23.1µM*,?
CCOC(=O)c1csc(NC(=O)c2ccccc2)n1,-0.8%,-1.6%,16.7%,i,1.4%,i
COc1ccc(OC)c(NC(=O)Cn2c(=O)c3cccn3c3ccccc32)c1,nt,nt,-19.7%,nt,nt,nt
Cc1cc(/C=C2\SC(=Nc3ccccc3)NC2=O)c(C)n1-c1ccc(S(N)(=O)=O)cc1,-2.6%,17.4%,-9.5%,4.11µM*,7.31µM*,?
Cc1cc(C)cc(-n2c(C)c3c(C)nnc(C)c3c2C)c1,0.2%,9.9%,-3.7%,?,23.1µM*,?
COc1c(C)cc(Br)cc1C(=O)Nc1ccc(Cc2ccncc2)cc1,-0.1%,16.4µM*,-1.3%,i,?,i
Cc1cc(C)n(-c2ccc(Cl)c(C(=O)OCC(N)=O)n2)n1,0.8%,-4.4%,6.0%,i,17.0%,i
O=C(CSc1nc(=O)[nH]c2c1CCC2)NCc1ccc(Cl)cc1,nt,nt,-19.6%,nt,nt,nt
CC(C)(C)CC(C)(C)N=C1Nc2cc(Cl)c(Cl)cc2N[C@]12C[C@H]1CCCC(=O)N3CC[C@@H](C2)[C@@H]13,nt,nt,nt,i,nt,i
CCNC(=O)COc1ccc(Br)cc1Cl,1.4%,3.4%,18.5%,i,-19.0%,?
SMILES,TSG101-PTAP inh,MCF10A rereplic,RGS4 inhibitor,KB-3-1 tox,SW480 rerep,KB-V1 cytotox
O=C(CC1N=C2c3ccccc3N=C(SCc3ccccc3Cl)N2C1=O)NC1CCCCC1 (stereo unspecified),nt,nt,-12.5%,i,nt,?
COc1ccccc1N1CCN(C(=O)c2cc(-c3ccc4c(c3)OCO4)on2)CC1,-8.0%,2.1%,-5.4%,i,-0.2%,16.4µM*
Cc1ccc(S(=O)(=O)N2CCN(C(C)C(=O)Nc3ccccc3-c3ccccc3)CC2)cc1 (stereo unspecified),1.5%,4.3%,5.7%,i,-30.5%,3.66µM*
Cc1nc(N2CCN(C(=O)c3ccco3)CC2)c2oc3ccccc3c2n1,-5.2%,?,-9.8%,11.6µM*,8.2µM*,?
O=c1c2ccccc2nc(SCc2ccccc2)n1Cc1ccco1,-2.3%,14.7%,-17.3%,i,-14.4%,i
CC(CC(=O)NC(C)c1ccc2c(c1)OCCO2)c1ccccc1 (stereo unspecified),-5.7%,5.4%,-8.1%,i,-44.3%,25.9µM*
S=C(NCCN1CCOCC1)Nc1ccc(-c2nc3ccccc3[nH]2)cc1,-8.2%,1.03µM*,-38.1%,?,-1.0%,i
CN1CCN(CCNC(=O)c2cnn(-c3ccc(Cl)cc3)c2C2CCN(C(=O)OC(C)(C)C)CC2)CC1,nt,nt,-23.5%,i,nt,?
O=C(/C=C/c1cn(CC(O)CN2CCCCC2)c2ccccc12)c1ccccc1 (stereo unspecified),-4.3%,20.6µM*,-10.5%,i,20.6µM*,i
C=CCNC(=S)NNC(=O)c1cccn(Cc2ccc(Cl)c(Cl)c2)c1=O,-0.7%,1.2%,?,?,24.2%,16.4µM*
CN(C)c1ccc(C(CNS(=O)(=O)c2ccc(Br)cc2)N2CCCC2)cc1 (stereo unspecified),nt,nt,16.4%,i,nt,i
N#C/C(=N\Nc1ccc(S(=O)(=O)N2CCOCC2)cc1)C(N)=S,1.5%,-9.7%,-44.6%,i,3.8%,i
CNc1oc(-c2ccccc2Cl)nc1C#N,-1.4%,3.0%,-35.4%,?,-5.5%,20.6µM*
CCn1c(-c2csc3c2CCCC3)n[nH]c1=S,-3.7%,-6.1%,-31.1%,i,-9.3%,?
COCCCNC(=S)N(Cc1ccccc1)Cc1nc2ccccc2c(=O)[nH]1,-0.6%,-4.8%,4.4%,i,-0.4%,i
Cc1noc(NS(=O)(=O)c2ccc(N/C=C/C(=O)c3ccc(F)cc3)cc2)c1C,-1.0%,-3.0%,-5.9%,i,2.2%,?
Cc1ccc(-n2c(C)cc(C(=O)COC(=O)c3ccc[nH]c3=O)c2C)cc1,-3.8%,-1.9%,-13.4%,i,-59.2%,18.4µM*
O=C1CCCc2c1nc(-c1ccc([N+](=O)[O-])cc1)n2O,-0.5%,23.1µM*,-2.9%,i,33.6%,i
COc1cc(OCc2ccccc2)c(OC)c(OCc2ccccc2)c1,-0.3%,16.4µM*,-8.8%,i,?,i
